Assay outcomes deposited in PubChem BioAssay by The Scripps Research Institute Molecular Screening Center.
Only some compounds are listed: those with a hit (about 3.4% of all), similar ones and a draw of the others.
GPR151 activ: activators of human GPR151. PathHunter beta-arrestin GPR151 cells, luminescence. activation, % at 11.2 µM. actives 1% (n = 650,000); in the data active = activation above about 4.9%;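 also: 0% = median of compound wells and 100% = cells with positive control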
MITF primary: inhibitors of human MITF; O75030; AlphaScreen MITF homodimerization, bead proximity signal; inhibition, % at 2.6 µM; actives 0.91% (n = 650,000); in the data active = inhibition above about 50%;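 also: 0% = vehicle wells with protein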
TEAD-YAP block: TEAD-YAP interaction inhibition; AID 1259422; actives 1.4% (n = 640,000); HEK-TIYL cells, TEAD-Gal4/YAP UAS-luciferase luminescence; inhibition, % at 9.12 µM; in the data active = inhibition above about 32%;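 also: 0% = median of test compound wells and 100% = reference inhibitor wells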
FBW7 activator: activators of human E3 ligase FBW7; AlphaScreen FBW7–phospho-cyclin E peptide binding, activator screen; Q969H0; normalized activity (activation), % at 26.1 µM; actives 0.13% (n = 650,000); in the data active = normalized activity above about 1.9%;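 also: purified mutant Fbw7 with reduced substrate affinity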
Target sequence (Q969H0 whole entry, looked up): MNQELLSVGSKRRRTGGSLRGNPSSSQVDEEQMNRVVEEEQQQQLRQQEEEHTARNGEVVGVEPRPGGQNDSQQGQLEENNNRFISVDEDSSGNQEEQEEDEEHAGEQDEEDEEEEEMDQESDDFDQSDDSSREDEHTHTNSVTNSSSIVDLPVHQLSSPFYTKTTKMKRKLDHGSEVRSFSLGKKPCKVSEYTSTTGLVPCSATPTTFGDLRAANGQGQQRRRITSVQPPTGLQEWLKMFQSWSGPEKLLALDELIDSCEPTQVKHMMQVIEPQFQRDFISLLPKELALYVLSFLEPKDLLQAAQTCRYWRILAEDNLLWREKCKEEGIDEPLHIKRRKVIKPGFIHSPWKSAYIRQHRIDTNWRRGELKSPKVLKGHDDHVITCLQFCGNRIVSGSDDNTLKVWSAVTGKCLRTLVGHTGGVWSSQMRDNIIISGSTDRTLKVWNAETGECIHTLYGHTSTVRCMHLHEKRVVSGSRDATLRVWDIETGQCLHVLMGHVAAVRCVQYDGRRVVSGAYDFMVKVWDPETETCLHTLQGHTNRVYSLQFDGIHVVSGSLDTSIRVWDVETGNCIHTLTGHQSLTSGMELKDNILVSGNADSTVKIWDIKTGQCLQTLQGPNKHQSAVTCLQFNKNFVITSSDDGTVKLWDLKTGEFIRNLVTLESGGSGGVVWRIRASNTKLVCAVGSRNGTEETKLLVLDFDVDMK
GPR151 confirm: confirmation of human GPR151 activators; GPR151 PathHunter beta-arrestin cells, luminescence, 90 min; % of EA-reagent control over plate median; 6,700 tested, under 10 active; shares compounds with GPR151 activ; activation, % at 11.2 µM;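 active = mean percent activation across replicates above the confirmation screen cutoff of 4.91%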
GPR119 ag: GPR119 activation, counter-screen for GPR151 activators. shares compounds with GPR151 activ. AID 1508611. actives 0.3% (n = 6,700). GPR119 PathHunter beta-arrestin cells, luminescence, 90 min; 0 = compound-well median, 100 = enzyme-acceptor control. activation, % at 11.2 µM;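 active = mean percent activation in the counterscreen above 29.09%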;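 also: counterscreen on off-target GPR119 to flag nonselective hits from the GPR151 activator screen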
Starred values were filed as active, the others as inactive; · = no result shown.

SMILES	GPR151 activ	MITF primary	TEAD-YAP block	FBW7 activator	GPR151 confirm	GPR119 ag
CCCCOC(=O)Nc1ccc(S(=O)(=O)Nc2cccc([N+](=O)[O-])c2)cc1	5.3*	-1	-6	0	0	-2
O=c1[nH]nc(Cc2ccccc2)c2ccccc12	0	4	-13	0	·	·
COc1ccc([N+](=O)[O-])cc1NC(=O)CSc1nncn1C	1	1	1	0	·	·
CCOC(=O)C1=C(O)/C(=C/c2ccc(N(C)C)cc2)N=C1C	12*	15	-2	0	0	-5
Cc1cc(NC(=O)c2ccc(C)s2)n(-c2nc3ccccc3[nH]2)n1	5.3*	3	0	0	0	2
CCCCN(CC)S(=O)(=O)c1ccc(C(=O)Nc2ccc3c4c(cccc24)C(=O)N3CC)cc1	9.7*	3	11	0	0	-3
COc1ccc(C(=O)N/N=C(\C)c2ccc(OC)c(Br)c2)cc1	6.3*	1	-22	0	-1	0
COc1ccc(OC)c(N(CC(=O)Nc2ccc(Cl)c(Cl)c2)S(=O)(=O)c2ccccc2)c1	-1	1	3	0	·	·
CCOC(=O)c1nc(N)nc(Nc2ccccc2)n1	11*	15	9	-1	0	1
Cn1c(=O)cc(N2CCCCC2)n(Cc2ccc(F)cc2F)c1=O	5.7*	-6	-10	0	-2	-8
CC1Cc2ccccc2N1C(=O)CN1CCc2ccccc2C1 (stereo not drawn)	-2	17	12	0	·	·
COc1ccc(-c2cc(N3CCCN(C)CC3)ncn2)cc1	-1	10	-14	0	·	·
Cc1ccc(-c2nc(N3CC(C)OC(C)C3)c3ccccc3n2)cc1 (stereo not drawn)	0	5	-3	0	·	·
CC(=O)c1ccccc1OCC(O)Cn1c(CO)nc2ccccc21 (stereo not drawn)	1	5	2	0	·	·
COc1cc(C(=O)Nc2ccccc2C(=O)Nc2cccc(C(=O)O)c2)cc(OC)c1OC	0	1	1	0	·	·
O=C(C1CCCC1)N1CCC(c2nc3c(nnn3Cc3ccccc3)c(=O)[nH]2)CC1	0	14	-2	0	·	·
CC(C)c1ccc(CN(C(=O)c2cc3ccccc3oc2=O)C2CCS(=O)(=O)C2)cc1 (stereo not drawn)	5.6*	4	-13	0	0	4
COc1ccccc1-c1nc(-c2ccc(Cl)cc2Cl)no1	-1	15	1	0	·	·
c1ccc(-n2cnc3c(NCc4nc5ccccc5[nH]4)nc(N4CCc5ccccc5C4)nc32)cc1	1	3	-13	0	·	·
CCC1CN(CC(=O)NC(C)c2nc(C)cs2)Cc2cc(OC)ccc2O1 (stereo not drawn)	0	1	-6	0	·	·
O=C(/C=C\c1ccc([N+](=O)[O-])cc1)Nc1nnc(-c2cccs2)o1	6.7*	-5	-5	0	-1	1
CC(=O)Oc1ccc2c(=O)c(-c3cc4ccccc4o3)coc2c1	-6	8	8	0	·	·
CC(C)(CN1CCN(c2ccccc2)CC1)NS(=O)(=O)c1ccccc1	5.5*	5	-7	0	0	-4
COc1ccc(CCNC(=O)c2cccc(-n3c(=S)[nH]c4cc(Cl)ccc4c3=O)c2)cc1OC	5.8*	13	5	0	0	4
Cc1ccc(-n2ncc3c(SCC(=O)NC(C)C)ncnc32)c(C)c1	1	2	0	0	·	·
SMILES	GPR151 activ	MITF primary	TEAD-YAP block	FBW7 activator	GPR151 confirm	GPR119 ag
CCCCCCNc1nc(NCc2ccco2)nc(OCC)n1	-1	-4	-5	0	·	·
N#C/C(=C\c1ccc(OCC(=O)O)cc1)C(=O)NCC1CCCO1 (stereo not drawn)	-1	-4	8	-1	·	·
Cc1ccc(N2C(=O)C3CC=CC(C)C3C2=O)cc1 (stereo not drawn)	12*	7	-17	0	0	-4
O=C(NCC1CC1)c1cc(Br)cc(Br)c1O	0	2	10	0	·	·
COc1ccccc1NC1CC(=O)N(c2ccc(Br)cc2)C1=O (stereo not drawn)	0	-5	6	0	·	·
O=C(CCN1C(=O)CCC1=O)Nc1nncs1	-1	14	-1	0	·	·
COC(=O)C(Cc1c[nH]c2ccccc12)NC(=O)C(=O)c1c(C)[nH]c2ccccc12 (stereo not drawn)	6.9*	8	3	0	0	6
N#C/C(=C\c1ccc(-c2ccc(Cl)c([N+](=O)[O-])c2)o1)C(N)=O	0	1	8	0	·	·
COc1ccc(CCn2c(=S)[nH]c3cc(C(=O)N4CCC(C(N)=O)CC4)ccc3c2=O)cc1OC	6.1*	14	-3	0	-2	-4
O=C1CC(c2nc3ccccc3[nH]2)CN1c1ccccc1Cl (stereo not drawn)	1	9	-7	0	·	·
CC(=O)c1cccc(NC(=O)COc2ccc(C(C)(C)C)cc2)c1	1	0	1	0	·	·
COc1cccc(NC(=O)NCCCNc2nc3cc4c(cc3cc2C#N)OCO4)c1	0	-2	-4	0	·	·
O=C(CC1C(=O)NCCN1CC(c1ccccc1)c1ccccc1)NC1CCC(O)CC1 (stereo not drawn)	5.3*	12	2	0	-1	-7
COc1ccc(OC)c(-c2nc(N)sc2N=Nc2cccnc2)c1	1	1	13	0	·	·
Cc1c(CN2C(=O)c3cccc(N4CCN(C(=O)CC(C)(C)C)CC4)c3C2=O)cnn1C	-1	-11	-9	0	·	·
CC12CC3CC(C1)CC(NC(=O)c1ccc(Cl)cc1Cl)(C3)C2	5.0*	6	-9	0	0	-5
Cc1ccc(CNC(=O)c2csnn2)cc1	13*	7	-3	0	1	7
COC(=O)[C@H]1CN(C(=O)c2cnn(C(C)C)c2)C[C@@H]1c1ccc(F)cc1	5.7*	-10	3	0	0	-2
O=C(O)C1Nc2ccc(Oc3ccccc3)cc2C2C=CCC12 (stereo not drawn)	-1	35	5	1	·	·
Cc1ccc(C(=O)c2nocc2C(=O)c2cccs2)cc1	6.1*	1	2	0	0	-8
Brc1cccc(C2=CC(c3cccs3)n3ncnc3N2)c1 (stereo not drawn)	-1	17	5	0	·	·
CS(=O)(=O)N1N=C(c2ccc(Br)cc2)CC1c1cc2ccccc2nc1Cl (stereo not drawn)	0	8	13	0	·	·
CCOC(=O)c1nnn(-c2nonc2N)c1CN(CC)c1ccccc1	-1	-3	-8	0	·	·
CCc1ccccc1N(CC(=O)NC1CC2CCC1C2)S(C)(=O)=O (stereo not drawn)	5.6*	8	0	0	0	-2
O=C(Nc1nnc(S(=O)(=O)N2CCc3ccccc32)s1)c1cccs1	5.2*	-13	-2	0	1	3
